The full data set covers some 7,900 targets. This sample favours those with a hit. About 0.6% of all pairs of compound and target were hits. Unmarked numbers belong to inactive results.
Key:
Experiment in all cases: log2 fold change, soluble protein after heating vs DMSO (PISA); higher = thermal stabilisation; K562 cells, 10 uM, 30 min; active = over 0.2 and 3.5 SD of the protein, either way, in both replicates (recomputed)
erlotinib = compound: C#Cc1cccc(Nc2ncnc3cc(OCCOC)c(OCCOC)cc23)c1 [erlotinib]
Procedure, shortened: (§1)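 K562 cells at 2×10^6 cells/mL were treated with 10 μM compound for 30 min. Aliquots were heated for 3 min across 48°C-58°C, pooled, and extracted in PBS with 0.5% NP-40 at 4°C; soluble protein was the supernatant after 21,000xg for 90 min. Soluble protein was quantified by TMTpro 16plex LC-MS/MS with channel sums equalised, and reported as log2 fold change in thermal stability against DMSO controls, with values from duplicates.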

[1] = compound: C/C(=N\NC(=O)C1=CC(=CC=C1)S(=O)(=O)N2CCOCC2)/C3=C(C=CC(=C3)Cl)O
Procedure, shortened: as §1

[2] = compound: C1=CC(=C(C=C1Cl)C2=NC3=NC=CN=C3C(=N2)NC4=CC=NC=C4)F
Procedure, shortened: as §1

[3] = compound: C1=CC(=CC=C1C2=NC3=C(N2)C=C(C=C3)C(=O)N)OC4=CC=C(C=C4)Cl
Procedure, shortened: as §1

[4] = compound: C1=CC2=C(C=CC(=C2)/C=C\3/C(=O)NC(=NCC4=CC=CS4)S3)N=C1
Procedure, shortened: as §1

[5] = compound: C1=CC2=NC=CN=C2C=C1/C=C/3\C(=O)NC(=O)S3
Procedure, shortened: as §1

[6] = compound: C1=CC=C(C=C1)C2=NC(=C(N2)C3=CC=NC=C3)C4=CC(=C(C=C4)Cl)O
Procedure, shortened: as §1

[7] = compound: C1=CC=C2C(=C1)C3=NNC4=CC=CC(=C43)C2=O
Procedure, shortened: as §1

[8] = compound: C1CCN(C1)C(=O)NC2=CC=CC(=C2)NC3=NC=C(C(=N3)NCCC4=CN=CN4)Br
Procedure, shortened: as §1

[9] = compound: C1CN(CCC1(CC2=CC=C(C=C2)Cl)N)C3=NC=NC4=C3C=CN4
Procedure, shortened: as §1

IRAK-1-4 Inhibitor I = compound: C1COCCN1CCN2C3=CC=CC=C3N=C2NC(=O)C4=CC(=CC=C4)[N+](=O)[O-] [IRAK-1-4 Inhibitor I]
Procedure, shortened: as §1

ibrutinib = compound: C=CC(=O)N1CCC[C@@H](n2nc(-c3ccc(Oc4ccccc4)cc3)c3c(N)ncnc32)C1 [ibrutinib]
Procedure, shortened: as §1

[10] = compound: CC(=O)c1cnc2ccc(-c3cc(Cl)c(O)c(Cl)c3)nc2c1N[C@H]1CC[C@H](CN(C)C)CC1
Procedure, shortened: as §1

ralimetinib = compound: CC(C)(C)Cn1c(N)nc2ccc(-c3[nH]c(C(C)(C)C)nc3-c3ccc(F)cc3)nc21 [ralimetinib]
Procedure, shortened: as §1

[11] = compound: CC(C)(O)CC(=O)NCCn1ccc2ncnc(Nc3ccc(Oc4cccc(C(F)(F)F)c4)c(Cl)c3)c21
Procedure, shortened: as §1

[12] = compound: CC(C)C1=C2N=C(C=C(N2N=C1)NCC3=CC=CC=C3)NCCCCCCN
Procedure, shortened: as §1

[13] = compound: CC(C)C[C@@H](C=O)NC(=O)[C@H](CC(C)C)NC(=O)[C@H](CC(C)C)NC(=O)OCc1ccccc1
Procedure, shortened: as §1

pinometostat = compound: CC(C)N(C[C@H]1O[C@@H](n2cnc3c(N)ncnc32)[C@H](O)[C@@H]1O)[C@H]1C[C@@H](CCc2nc3cc(C(C)(C)C)ccc3[nH]2)C1 [pinometostat]
Procedure, shortened: as §1

[14] = compound: CC1=C(C(CC(=O)N1)C2=CC=C(C=C2)C(F)(F)F)C(=O)NC3=C(C=C4C(=C3)C=NN4)F
Procedure, shortened: as §1

[15] = compound: CC1=C(C2=C(C=C1)C(=O)C3=CC=CC=C3N2CCCN)C
Procedure, shortened: as §1

Sequence of UniProt Q7LBC6 (Q7LBC6 whole entry, looked up): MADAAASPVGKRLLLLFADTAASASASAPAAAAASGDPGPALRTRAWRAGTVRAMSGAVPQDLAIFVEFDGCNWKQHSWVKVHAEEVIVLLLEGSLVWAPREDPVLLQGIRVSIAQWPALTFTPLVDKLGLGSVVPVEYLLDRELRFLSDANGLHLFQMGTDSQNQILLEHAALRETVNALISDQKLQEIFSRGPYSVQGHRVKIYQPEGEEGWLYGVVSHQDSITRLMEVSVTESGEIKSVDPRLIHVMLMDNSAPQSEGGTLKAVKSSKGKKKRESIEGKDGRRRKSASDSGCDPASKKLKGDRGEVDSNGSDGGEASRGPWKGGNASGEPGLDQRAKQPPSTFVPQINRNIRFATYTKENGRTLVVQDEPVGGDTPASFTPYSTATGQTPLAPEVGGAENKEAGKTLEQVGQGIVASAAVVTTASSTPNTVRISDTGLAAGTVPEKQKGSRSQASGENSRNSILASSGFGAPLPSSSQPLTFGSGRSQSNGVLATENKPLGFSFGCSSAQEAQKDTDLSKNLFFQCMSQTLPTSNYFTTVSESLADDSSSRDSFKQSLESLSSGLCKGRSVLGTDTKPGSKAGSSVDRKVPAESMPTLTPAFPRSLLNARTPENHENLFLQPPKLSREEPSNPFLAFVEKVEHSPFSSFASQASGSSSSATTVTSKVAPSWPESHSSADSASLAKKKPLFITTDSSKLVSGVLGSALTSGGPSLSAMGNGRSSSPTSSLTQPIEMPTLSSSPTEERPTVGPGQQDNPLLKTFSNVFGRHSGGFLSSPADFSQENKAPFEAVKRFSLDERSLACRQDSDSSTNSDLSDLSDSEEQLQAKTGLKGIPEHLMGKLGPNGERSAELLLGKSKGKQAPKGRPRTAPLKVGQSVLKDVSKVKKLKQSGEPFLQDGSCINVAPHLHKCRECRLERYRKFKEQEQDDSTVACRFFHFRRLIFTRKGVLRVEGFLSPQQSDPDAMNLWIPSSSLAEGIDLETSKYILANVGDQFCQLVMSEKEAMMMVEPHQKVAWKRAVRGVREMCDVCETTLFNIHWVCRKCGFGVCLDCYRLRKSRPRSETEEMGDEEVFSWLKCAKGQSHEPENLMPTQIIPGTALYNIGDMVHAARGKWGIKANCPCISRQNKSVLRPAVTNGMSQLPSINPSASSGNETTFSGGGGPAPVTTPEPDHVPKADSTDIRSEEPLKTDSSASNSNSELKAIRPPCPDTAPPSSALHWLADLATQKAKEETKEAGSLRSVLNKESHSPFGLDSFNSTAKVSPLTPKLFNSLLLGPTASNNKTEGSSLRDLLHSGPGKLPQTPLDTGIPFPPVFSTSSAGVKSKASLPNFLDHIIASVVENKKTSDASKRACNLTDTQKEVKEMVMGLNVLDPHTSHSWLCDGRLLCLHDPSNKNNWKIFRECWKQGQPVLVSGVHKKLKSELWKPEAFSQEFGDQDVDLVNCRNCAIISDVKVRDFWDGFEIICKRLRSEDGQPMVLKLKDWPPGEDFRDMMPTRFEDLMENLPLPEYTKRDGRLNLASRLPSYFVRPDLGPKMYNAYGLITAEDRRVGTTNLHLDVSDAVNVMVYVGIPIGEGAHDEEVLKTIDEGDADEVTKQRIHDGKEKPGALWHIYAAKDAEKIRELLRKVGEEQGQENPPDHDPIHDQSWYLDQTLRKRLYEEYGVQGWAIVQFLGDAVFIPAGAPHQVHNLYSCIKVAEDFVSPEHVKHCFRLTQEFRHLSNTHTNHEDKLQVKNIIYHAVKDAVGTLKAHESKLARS
Sequence of UniProt Q8IYU8 (Q8IYU8 whole entry, looked up): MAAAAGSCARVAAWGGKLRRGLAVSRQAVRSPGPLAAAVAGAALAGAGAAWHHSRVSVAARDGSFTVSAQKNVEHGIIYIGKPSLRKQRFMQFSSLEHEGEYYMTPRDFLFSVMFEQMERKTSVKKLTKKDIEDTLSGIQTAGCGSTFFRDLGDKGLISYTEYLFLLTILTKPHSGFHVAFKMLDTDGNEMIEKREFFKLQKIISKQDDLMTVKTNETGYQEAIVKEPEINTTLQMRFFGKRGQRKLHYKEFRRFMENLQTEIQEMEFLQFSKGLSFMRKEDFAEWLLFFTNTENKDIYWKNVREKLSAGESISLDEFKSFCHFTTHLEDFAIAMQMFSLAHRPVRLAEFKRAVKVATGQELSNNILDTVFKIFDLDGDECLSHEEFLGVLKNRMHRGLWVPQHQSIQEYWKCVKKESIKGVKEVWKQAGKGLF
Sequence of UniProt Q9GZY8 (Q9GZY8 whole entry, looked up): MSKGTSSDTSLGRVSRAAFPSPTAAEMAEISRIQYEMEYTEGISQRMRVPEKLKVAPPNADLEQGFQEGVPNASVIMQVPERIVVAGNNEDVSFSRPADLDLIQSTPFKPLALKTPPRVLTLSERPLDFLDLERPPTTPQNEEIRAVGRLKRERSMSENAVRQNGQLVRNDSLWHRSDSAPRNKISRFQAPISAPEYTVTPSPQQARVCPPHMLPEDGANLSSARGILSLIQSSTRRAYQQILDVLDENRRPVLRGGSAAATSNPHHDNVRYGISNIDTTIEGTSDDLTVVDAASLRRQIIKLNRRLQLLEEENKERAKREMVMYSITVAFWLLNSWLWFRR
Sequence of UniProt Q96EK5 (Q96EK5 whole entry, looked up): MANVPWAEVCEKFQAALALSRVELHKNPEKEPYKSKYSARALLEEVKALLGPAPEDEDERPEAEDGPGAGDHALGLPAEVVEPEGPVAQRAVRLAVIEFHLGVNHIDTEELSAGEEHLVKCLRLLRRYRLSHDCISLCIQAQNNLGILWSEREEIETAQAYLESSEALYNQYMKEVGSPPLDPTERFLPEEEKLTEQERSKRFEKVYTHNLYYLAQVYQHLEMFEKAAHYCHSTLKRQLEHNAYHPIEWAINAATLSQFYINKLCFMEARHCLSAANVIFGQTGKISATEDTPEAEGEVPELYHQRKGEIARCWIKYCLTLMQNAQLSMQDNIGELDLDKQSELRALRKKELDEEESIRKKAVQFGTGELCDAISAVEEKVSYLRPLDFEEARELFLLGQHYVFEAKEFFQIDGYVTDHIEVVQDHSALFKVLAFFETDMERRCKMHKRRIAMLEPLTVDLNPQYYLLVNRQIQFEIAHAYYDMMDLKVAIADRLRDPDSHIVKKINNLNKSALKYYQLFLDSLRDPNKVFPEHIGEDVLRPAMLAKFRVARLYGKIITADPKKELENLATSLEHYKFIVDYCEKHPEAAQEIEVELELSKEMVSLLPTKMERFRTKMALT
Sequence of UniProt P20700 (P20700 whole entry, looked up): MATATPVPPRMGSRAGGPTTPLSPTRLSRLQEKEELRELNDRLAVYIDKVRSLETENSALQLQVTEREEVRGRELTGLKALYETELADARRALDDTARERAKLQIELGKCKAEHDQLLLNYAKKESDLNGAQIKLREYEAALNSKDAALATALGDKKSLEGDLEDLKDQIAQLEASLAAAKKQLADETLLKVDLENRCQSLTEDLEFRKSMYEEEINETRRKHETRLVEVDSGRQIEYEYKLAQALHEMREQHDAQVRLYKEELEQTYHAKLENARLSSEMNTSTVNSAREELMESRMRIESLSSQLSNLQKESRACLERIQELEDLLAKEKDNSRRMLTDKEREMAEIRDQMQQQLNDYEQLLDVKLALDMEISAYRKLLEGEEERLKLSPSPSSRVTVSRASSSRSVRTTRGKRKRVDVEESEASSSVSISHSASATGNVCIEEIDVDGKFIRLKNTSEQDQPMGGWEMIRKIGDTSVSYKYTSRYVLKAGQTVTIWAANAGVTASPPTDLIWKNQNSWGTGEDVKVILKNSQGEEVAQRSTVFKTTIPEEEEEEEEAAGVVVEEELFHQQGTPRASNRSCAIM
Sequence of UniProt P18065 (P18065 whole entry, looked up): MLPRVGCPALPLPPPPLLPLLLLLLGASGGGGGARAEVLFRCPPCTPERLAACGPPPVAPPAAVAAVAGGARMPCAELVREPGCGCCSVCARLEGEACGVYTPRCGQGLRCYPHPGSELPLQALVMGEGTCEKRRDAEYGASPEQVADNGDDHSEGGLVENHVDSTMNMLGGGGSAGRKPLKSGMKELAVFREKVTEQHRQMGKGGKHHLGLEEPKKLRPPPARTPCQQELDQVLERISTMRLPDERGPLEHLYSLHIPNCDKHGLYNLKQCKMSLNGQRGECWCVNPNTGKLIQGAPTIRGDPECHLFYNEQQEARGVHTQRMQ
Sequence of UniProt P14174 (P14174 whole entry, looked up): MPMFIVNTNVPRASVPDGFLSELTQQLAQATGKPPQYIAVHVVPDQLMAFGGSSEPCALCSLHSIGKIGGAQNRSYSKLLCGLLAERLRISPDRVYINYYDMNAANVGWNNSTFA
Sequence of UniProt O43513 (O43513 whole entry, looked up): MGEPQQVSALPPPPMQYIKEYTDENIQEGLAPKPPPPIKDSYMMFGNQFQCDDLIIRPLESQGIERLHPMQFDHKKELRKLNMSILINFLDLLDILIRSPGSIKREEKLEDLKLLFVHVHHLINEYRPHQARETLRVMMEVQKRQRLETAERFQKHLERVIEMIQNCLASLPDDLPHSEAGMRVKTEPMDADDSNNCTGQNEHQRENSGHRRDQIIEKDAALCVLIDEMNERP
Sequence of UniProt Q9BRT3 (Q9BRT3 whole entry, looked up): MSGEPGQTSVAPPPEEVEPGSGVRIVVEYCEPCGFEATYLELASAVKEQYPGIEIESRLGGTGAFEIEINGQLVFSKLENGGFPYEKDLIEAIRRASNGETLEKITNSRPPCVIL
Sequence of UniProt O43766 (O43766 whole entry, looked up): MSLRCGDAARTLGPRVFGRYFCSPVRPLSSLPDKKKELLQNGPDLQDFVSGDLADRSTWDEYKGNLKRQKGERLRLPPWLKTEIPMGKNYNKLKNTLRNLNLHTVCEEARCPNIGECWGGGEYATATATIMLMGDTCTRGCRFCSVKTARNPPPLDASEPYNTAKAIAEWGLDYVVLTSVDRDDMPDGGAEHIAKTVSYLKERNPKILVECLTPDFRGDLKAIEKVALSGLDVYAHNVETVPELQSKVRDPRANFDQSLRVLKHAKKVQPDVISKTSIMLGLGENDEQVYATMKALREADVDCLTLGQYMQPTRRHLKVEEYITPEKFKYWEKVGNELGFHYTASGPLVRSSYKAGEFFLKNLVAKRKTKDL

| Target | log2 fold change (erlotinib) | log2 fold change [1] | log2 fold change [2] | log2 fold change [3] | log2 fold change [4] | log2 fold change [5] | log2 fold change [6] | log2 fold change [7] | log2 fold change [8] | log2 fold change [9] | log2 fold change (IRAK-1-4 Inhibitor I) | log2 fold change (ibrutinib) | log2 fold change [10] | log2 fold change (ralimetinib) | log2 fold change [11] | log2 fold change [12] | log2 fold change [13] | log2 fold change (pinometostat) | log2 fold change [14] | log2 fold change [15] |
| --- | --- | --- | --- | --- | --- | --- | --- | --- | --- | --- | --- | --- | --- | --- | --- | --- | --- | --- | --- | --- |
| MED7 (UniProt O43513) | 0.065 | -0.109 | 0.041 | 0.053 | 0.065 | 0.015 | 0.017 | -0.152 | -0.114 | 0.039 | 0.042 | 0.042 | 0.001 | 0.113 | 0.022 | -0.078 | -0.068 | 0.113 | 0.403 (active) | 0.119 |
| MAPK9 (UniProt P45984) | 0.007 | 0.027 | 0.031 | -0.02 | 0 | -0.02 | -0.026 | 0.202 | 0.063 | 0.016 | -0.002 | -0.016 | 0.278 (active) | 0.208 | 0.005 | -0.037 | -0.032 | -0.032 | -0.022 | 0 |
| IGFBP2 (UniProt P18065) | -0.074 | -0.023 | -0.146 | 0.3 | 0.054 | 0.03 | 0.09 | -0.209 | 0.065 | 0.039 | 0.196 | 0.09 | 0.166 | -0.115 | -0.063 | -0.137 | 0.008 | -0.192 | 0.254 | -0.159 |
| MICU2 (UniProt Q8IYU8) | -0.013 | -0.013 | -0.06 | -0.002 | -0.038 | -0.015 | 0.103 | 0.018 | 0.045 | -0.042 | -0.039 | -0.001 | -0.026 | -0.05 | -0.12 | -0.292 | 0.128 | 0.211 | 0.072 | 0.136 |
| KDM3B (UniProt Q7LBC6) | 0.029 | 0.051 | 0.083 | -0.019 | 0 | 0.043 | 0.029 | -0.015 | -0.03 | 0.008 | -0.01 | -0.04 | -0.023 | -0.018 | -0.089 | -0.047 | 0.014 | -0.011 | -0.018 | -0.007 |
| MFF (UniProt Q9GZY8) | 0.02 | -0.022 | 0.011 | -0.024 | 0.107 | 0.057 | -0.008 | -0.062 | 0.007 | 0.032 | 0.038 | 0.025 | -0.228 | 0.018 | 0.002 | -0.074 | 0.048 | -0.012 | 0.124 | -0.042 |
| LARP4 isoform 4 (UniProt Q71RC2) | 0.015 | 0.007 | -0.123 | 0.055 | 0.086 | 0.002 | -0.028 | -0.044 | -0.004 | -0.035 | -0.091 | 0.037 | -0.128 | 0.068 | 0.046 | -0.19 | 0.059 | 0.114 | 0.133 | -0.054 |
| LTN1 isoform 3 (UniProt O94822) | 0.026 | 0.114 | -0.021 | -0.02 | 0.032 | -0.021 | -0.027 | -0.056 | -0.027 | -0.031 | -0.05 | -0.015 | -0.02 | 0.007 | -0.136 | -0.305 (active) | 0.055 | 0.098 | -0.007 | 0.093 |
| KIFBP (UniProt Q96EK5) | -0.034 | 0.147 | 0 | 0.017 | 0.074 | -0.015 | -0.008 | 0.03 | 0.014 | -0.058 | -0.019 | 0.011 | -0.033 | -0.02 | -0.045 | -0.172 | 0.2 | 0.019 | -0.034 | 0.054 |
| MAPKAPK2 (UniProt P49137) | 0.033 | 0.059 | 0.186 | -0.011 | 0.064 | 0.008 | 0.207 | -0.069 | 0.047 | 0.002 | 0.039 | -0.009 | 0.267 (active) | 0.213 | -0.03 | -0.048 | -0.022 | -0.028 | -0.03 | -0.009 |
| INTS7 (UniProt Q9NVH2) | 0.39 | 0.067 | -0.016 | 0.046 | -0.175 | 0.036 | -0.081 | 0.022 | -0.091 | -0.009 | 0.021 | -0.104 | 0.029 | 0.028 | -0.085 | -0.146 | 0.077 | -0.136 | -0.07 | 0.048 |
| MIEN1 (UniProt Q9BRT3) | 0.023 | 0.048 | 0.046 | -0.02 | 0.033 | 0.099 | 0.035 | -0.065 | 0.024 | -0.076 | 0.105 | -0.029 | -0.051 | -0.075 | -0.091 | 0.074 | -0.036 | 0.019 | 0.004 | 0.045 |
| LMNB1 (UniProt P20700) | -0.06 | 0.071 | 0.001 | 0.029 | -0.073 | 0.064 | -0.07 | -0.151 | -0.079 | 0.001 | -0.004 | -0.03 | -0.22 | 0.015 | 0.091 | -0.048 | 0.031 | 0.011 | 0.01 | -0.082 |
| KPNB1 (UniProt Q14974) | -0.001 | 0.075 | -0.03 | -0.036 | -0.028 | 0.029 | -0.049 | -0.016 | -0.034 | -0.136 | -0.079 | -0.041 | 0.033 | 0.042 | -0.036 | -0.355 (active) | 0.035 | 0.113 | 0.012 | -0.038 |
| MIF (UniProt P14174) | 0.058 | 0.128 | 0.368 (active) | 0.033 | -0.07 | 0.034 | -0.037 | -0.069 | -0.057 | -0.029 | 0.017 | 0.039 | -0.014 | 0.071 | -0.119 | 0.052 | 0.04 | -0.043 | 0.201 | 0.133 |
| LIAS (UniProt O43766) | 0.068 | -0.24 (active) | 0.011 | 0.019 | 0.014 | 0.007 | -0.273 | 0.009 | 0.028 | 0 | 0.029 | 0.005 | 0.101 | -0.212 | -0.003 | -0.023 | 0.131 | -0.011 | 0.003 | -0.01 |
